Rows were chosen to be rich in hits. Some 8.2% of all compounds tested hit in one or more screens of this group.
KB-V1 MDR tox: qHTS assay for MDR1-selective chemotherapeutics: Primary screen using the drug-selected MDR subline cells KB-V1 | KB-V1 MDR cells viability, CellTiter-Glo, 72 h | Potency, µM (series often up to 46.1 µM), actives largely listed as cytotoxic | 3.4% of 400,000 active | AID 1347076, 2019; also: nearly all actives have a fitted effect of over 60% in size
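Potencies derive from concentration-effect curves fitted to normalized luminescence (CellTiter-Glo) of KB-V1 cells treated for 72 h at 37 degrees C in phenol-red-free DMEM containing 10% FBS.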
ELG1 repair inh: qHTS screen for small molecules that inhibit ELG1-dependent DNA repair in human embryonic kidney (HEK293T) cells expressing luciferase-tagged ELG1; Potency, µM (doses to about 46.1 µM), usual class: inhibitors; AID 504467, 2011; 2.3% of 330,000 active; HEK293T ELG1-luciferase reporter, luminescence, 16 h; DNA damage induced by 5-fluorouridine; also: nearly all actives have a fitted effect of over 55% in size
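HEK293T cells expressing luciferase-tagged ELG1 (2,000/well) received 5-Fluorouridine plus compound or DMSO for 16 hr at 37 °C. Luciferase was read by ONE-Glo luminescence after 30 min at room temperature.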
KB-3-1 tox: qHTS assay for MDR1-selective chemotherapeutics: Primary screen using the parental adenocarcinoma cell KB-3-1; 1.4% of 400,000 active; KB-3-1 viability, CellTiter-Glo ATP luminescence, 72 h; Potency, µM (top dose mostly 46.1 µM), hits mostly cytotoxic; also: nearly all actives have a fitted effect of over 60% in size
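Viability of parental KB-3-1 cells, measured by CellTiter-Glo luminescence, followed a 72 h incubation at 37 °C with pinned compounds in phenol-red-free DMEM containing 10% FBS.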
SW480 rereplic: A quantitative high throughput screen for small molecules that induce DNA re-replication in SW480 colon adenocarcinoma cells | 1.8% of 340,000 active | Potency, µM (doses to about 46.1 µM), hits mostly activators | SW480 DNA re-replication, Hoechst DNA content imaging, 48 h; also: nearly all actives have a fitted effect of over 55% in size
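Image-based DNA-content assay: after two days of treatment, nuclei were labelled with the DNA dye Hoechst and imaged, and hits were compounds raising the count of nuclei showing high fluorescence intensity.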
MCF10A rerep: A quantitative high throughput screen for small molecules that induce DNA re-replication in MCF 10a normal breast cells; 2.9% of 350,000 active; MCF 10A DNA re-replication, Hoechst nuclear intensity, 48 h; Potency, µM (top dose mostly 46.1 µM), most hits filed as activators; AID 624296, 2012; also: nearly all actives have a fitted effect of over 50% in size
Each line names hits and unclear results; the compound was inactive in the other large screens. Calls follow the shape of the dose curve; as a rule, active = well fitted curve in the direction sought with a large enough effect; inconclusive = small, poorly fitted or top-dose-only effect, or another doubt; inactive = no such curve, though single readings can be large; an effect the other way counts as inactive or inconclusive.

CC(=O)NC(CC(C)C)C(=O)NC(Cc1ccccc1)C(=O)CCl (centres undefined)	MCF10A rerep 8.2µM (no result: ELG1 repair inh)
COc1ccc(-c2cn3nc(SCC(=O)NC4CCCCC4)ccc3n2)cc1	ELG1 repair inh inconclusive, SW480 rereplic 8.2µM, MCF10A rerep 3.66µM
COc1ccc(C(=O)Nc2ccc3nc4c(c(Nc5ccccc5OC)c3c2)CCCC4)c(OC)c1	KB-V1 MDR tox inconclusive (no result: ELG1 repair inh, SW480 rereplic, MCF10A rerep)
O=C(c1ccc(NS(=O)(=O)c2cccc([N+](=O)[O-])c2)cc1)N1CCN(C(=O)c2ccco2)CC1	none
COc1cc(/C=c2\[nH]c(=O)/c(=C/c3cc(OC)c(OC)c(OC)c3)[nH]c2=O)cc(OC)c1OC	KB-3-1 tox inconclusive (no result: ELG1 repair inh, SW480 rereplic, MCF10A rerep)
O=C(Nc1cccc(Cl)c1N1CCCCC1)c1ccc2c(c1)OCCO2	MCF10A rerep inconclusive
COc1ccc2c(/C=C/c3cc[n+](C)cc3)c[nH]c2c1	KB-V1 MDR tox inconclusive, KB-3-1 tox 1.84µM
CCOCCOC(=O)c1[nH]c2c(c1C)C(=O)CC(c1ccccc1)C2 (centres undefined)	KB-V1 MDR tox 1µM, KB-3-1 tox 0.92µM, SW480 rereplic 0.52µM, MCF10A rerep inconclusive
Cc1cn([C@H]2C[C@H](O)[C@@H](CNCc3cnc(N4CCOCC4)s3)O2)c(=O)[nH]c1=O	KB-V1 MDR tox inconclusive (no result: ELG1 repair inh, SW480 rereplic, MCF10A rerep)
Cc1cccc(NC(=O)C(C)C(=O)c2ccccc2)c1 (centres undefined)	none
CN(c1ccccc1)S(=O)(=O)c1cccc(NC(=O)CSc2n[nH]c(N)n2)c1	ELG1 repair inh 21µM
O=C(c1cccc(S(=O)(=O)N2CCc3ccccc32)c1)N1CCOCC1	none (no result: KB-V1 MDR tox, KB-3-1 tox)
O=C(NCc1ccccn1)c1cc(Cl)ccc1OCc1ccccc1	ELG1 repair inh 16.4µM
CCn1c(CCCc2ccc(OC)c(C)c2)n[nH]c1=S	KB-3-1 tox inconclusive
Cc1ccc(CNCc2ccc3c(c2)n(C)c(=O)n3C)cc1	none (no result: ELG1 repair inh, SW480 rereplic, MCF10A rerep)
CCOC(=O)Cc1c(C)nc2c(-c3ccc(Cl)cc3)c(C)nn2c1C	KB-V1 MDR tox inconclusive, ELG1 repair inh inconclusive, SW480 rereplic inconclusive, MCF10A rerep 23µM
O=c1[nH][nH]c(-c2ccccc2O)c1C(C[N+](=O)[O-])c1ccc(Br)cc1 (centres undefined)	ELG1 repair inh inconclusive, SW480 rereplic inconclusive, MCF10A rerep inconclusive
O=C(CCC1N=C2c3ccccc3N=C(SCc3ccc(Cl)cc3)N2C1=O)NCc1ccco1 (centres undefined)	KB-V1 MDR tox 6.5µM, KB-3-1 tox inconclusive, SW480 rereplic inconclusive, MCF10A rerep inconclusive
COc1ccc(-c2noc(N3CCC(C(=O)Nc4ccc(OC)cc4OC)CC3)n2)cc1	ELG1 repair inh 13µM
Cc1ccccc1NC(=O)c1ccc(F)c(S(=O)(=O)N2CCN(c3ccccn3)CC2)c1	ELG1 repair inh 23.1µM, KB-3-1 tox inconclusive
CN1CCN(C2=C(NS(=O)(=O)c3cccs3)C(=O)c3ccccc3C2=O)CC1	KB-V1 MDR tox inconclusive, KB-3-1 tox inconclusive, SW480 rereplic inconclusive
Fc1ccc(Nc2cccc3nccnc23)cc1	ELG1 repair inh inconclusive
Cc1cccc(OCc2nnc(SC(C)C(=O)O)n2-c2ccccc2)c1 (centres undefined)	ELG1 repair inh inconclusive
CCCCC(=O)OC1CCC2C3CCc4cc(O)ccc4C3CC[C@]12C (some centres undefined)	MCF10A rerep 19µM (no result: KB-V1 MDR tox, ELG1 repair inh, KB-3-1 tox)
COc1ccc(C)cc1NC(=O)CNC(c1ccccc1)c1ccc(C)cc1 (centres undefined)	ELG1 repair inh 6.5µM, KB-3-1 tox 4.6µM, SW480 rereplic 2.6µM, MCF10A rerep inconclusive
O=C(Oc1ccc2ccc(=O)oc2c1)C1CCCCC1	KB-V1 MDR tox inconclusive
CCc1nc(C)cn1S(=O)(=O)c1ccc2c(c1)OCCO2	none (no result: ELG1 repair inh)
c1ccc(CNc2ncnc3scc(-c4cccs4)c23)nc1	ELG1 repair inh 8.2µM, KB-3-1 tox inconclusive
c1ccc2sc(NC3=NCN(C4CCCCCC4)CN3)nc2c1	KB-V1 MDR tox 21µM, ELG1 repair inh inconclusive, KB-3-1 tox inconclusive
Cc1cccc(NC(=O)Cn2c(=O)n(Cc3ccc4c(c3)OCO4)c(=O)c3ccccc32)c1	none (no result: ELG1 repair inh, SW480 rereplic, MCF10A rerep)
CCc1ccc(CNC(=O)CSc2cc(=O)n(CC)c3ccccc23)cc1	KB-3-1 tox inconclusive (no result: ELG1 repair inh, SW480 rereplic, MCF10A rerep)
COc1ccc(N2CCC(CNC(=S)Nc3cccc(OC)c3)C2)cc1 (centres undefined)	none (no result: KB-V1 MDR tox, KB-3-1 tox, SW480 rereplic, MCF10A rerep)
CC12CC(O)C3C(CCC4=CC(=O)CCC43C)C1CCC2=CCO (centres undefined)	KB-V1 MDR tox 18µM, KB-3-1 tox inconclusive (no result: ELG1 repair inh)
O=C(COc1cccnc1[N+](=O)[O-])Nc1cccc(Br)c1	ELG1 repair inh inconclusive
CCCN(CCC)C(=O)Cc1ccc(F)cc1	none
CCCOc1ccc(CNC(=O)C2CCCN(c3nc4c(C)cc(C)cc4s3)C2)cc1 (centres undefined)	none (no result: ELG1 repair inh, SW480 rereplic, MCF10A rerep)
COc1cc(Cn2c(-c3nonc3N)nc3ccccc32)ccc1C	KB-V1 MDR tox 5.17µM, KB-3-1 tox 4.61µM, SW480 rereplic 7.08µM, MCF10A rerep 3.98µM
Cc1ccc(S(=O)(=O)c2nnn3c2nc(NC(C)c2ccccc2)c2sccc23)cc1 (centres undefined)	none (no result: ELG1 repair inh, SW480 rereplic, MCF10A rerep)
Cc1ccc(NNC(=O)c2snnc2C)cc1Cl	ELG1 repair inh inconclusive, SW480 rereplic 2.3µM
CN(C)/C=N/c1c(C#N)cnn1-c1ncnc2sc(-c3ccccc3)cc12	KB-V1 MDR tox inconclusive, ELG1 repair inh 18µM, MCF10A rerep inconclusive
Clc1cc(Br)ccc1OCCCn1ccnc1	KB-V1 MDR tox 21µM, KB-3-1 tox inconclusive
CCCNc1nc(C)cc(-c2cc(C(=O)NC3CCCC3)on2)n1	none
O=C(C(=O)N1CCC(Cc2ccccc2)CC1)c1cccs1	none (no result: ELG1 repair inh, SW480 rereplic, MCF10A rerep)
Cc1cc2nnc(SCC(=O)NCc3ccco3)n2c2ccccc12	KB-3-1 tox 5.8µM, SW480 rereplic 18µM, MCF10A rerep inconclusive (no result: ELG1 repair inh)
CCOc1ccccc1C(=O)Nc1cc2c(cc1N1CCCC1)n(CC)c(=O)n2CC	KB-V1 MDR tox inconclusive, ELG1 repair inh 8.2µM, KB-3-1 tox inconclusive, MCF10A rerep inconclusive
Cc1nnc(CN(C)C(=O)c2cc(COc3ccc(F)cc3Cl)on2)o1	ELG1 repair inh inconclusive
CCn1c(=O)n(CC)c2cc(N3CCCC3)c(NC(=O)c3cc(Cl)ccc3OC)cc21	ELG1 repair inh 18.3µM, KB-3-1 tox inconclusive, SW480 rereplic inconclusive, MCF10A rerep inconclusive
COc1cccc(/C=N/NC(=O)c2[nH]c(C)c(C(=O)N/N=C/c3cccc(OC)c3)c2C)c1	ELG1 repair inh 21µM, MCF10A rerep inconclusive
